Here are results for 14 compounds from PubChem BioAssay.

For some assays here: Potency and affinity values are given separately. Activity calls are given as the source filed them.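 The calls were made as follows, unless noted: active = fluorescence ratio normalized to control raised more than 50% in primary screen plus both repeat runs; inactive = the rest.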

The test system of experiment [1] is TRPC4 beta (transient receptor potential cation channel C4), mouse. The experiment can be described thus: activators of mouse TRPC4 channel, confirmation, cell-based, Fluo4 calcium, HEK293 TRPC4beta/mu-opioid, duplicates, 10 µM (AID 2426). The settings on record: Fluo4 calcium fluorescence, at 10 µM; stronger effect = higher value.
Experiment [2] concerns transient receptor potential cation channel C4 beta (TRPC4), mouse. The experiment can be described thus: activators of mouse TRPC4 channel, confirmation, cell-based, second round, Fluo4, HEK293 TRPC4beta/mu-opioid, 1 µM (AID 2461;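 active = primary screen active and over 50% activation in each of two duplicate runs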). Particulars: Fluo4 calcium fluorescence, at 1 µM; stronger effect = higher value.
Experiment [3] concerns TRPC4 (transient receptor potential cation channel C4 beta), mouse. The experiment can be described thus: positive allosteric modulators of mouse TRPC4, confirmation, cell-based, second round, Fluo-4, HEK293 TRPC4beta/mu-opioid, 1 µM (AID 2554;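 active = primary screen hit whose fluorescence ratio, in both repeats, exceeds the weak agonist control mean by 3 SD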). The settings on record: DAMGO EC20, Fluo-4 calcium flux, at 1 µM; stronger effect = higher value. For orientation: Calcium assays in cells follow changes in intracellular calcium, usually with a dye or a luminescent sensor.

Experiment [4] has as its system TRPC4 beta (transient receptor potential cation channel C4), mouse. The experiment can be described thus: positive allosteric modulators of mouse TRPC4, confirmation, cell-based, Fluo-4, HEK293 TRPC4beta/mu-opioid (AID 2555;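 active = primary screen hit whose calcium fluorescence ratio, in both repeats, exceeds the weak agonist control mean by 3 SD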). The settings on record: DAMGO EC20, Fluo-4 calcium flux, at 10 µM; stronger effect = higher value.
Experiment [5] has as its target Short transient receptor potential channel 4 (Mus musculus) (UniProt Q9QUQ5). The experiment can be described thus: inhibitors of mouse TRPC4 channel, confirmation, cell-based, Fluo4, HEK293 TRPC4beta/mu-opioid (AID 2636;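 active = calcium signal cut by more than 3 SD below the full-agonist control yet still positive, in both repeats and the earlier primary screen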). Particulars: DAMGO, Fluo4 calcium flux, at 10 µM; stronger effect = higher value.
Experiment [6] shares this target. The experiment can be described thus: inhibitors of mouse TRPC4 channel, confirmation, cell-based, second round, Fluo4, HEK293 TRPC4beta/mu-opioid, 1 µM (AID 2637;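 active = calcium signal ratio cut to more than 3 SD under the fully stimulated control mean yet still positive, in both repeats and the primary screen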;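 as to inhibition: percent of integrated ratio relative to wells lacking test compound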). The settings on record: Fluo4 calcium flux, DAMGO, at 1 µM; stronger effect = higher value.
Experiment [7] shares this target. The experiment can be described thus: mouse TRPC4 channel activators, dose response, cell-based, HEK293 TRPC4/mu-opioid, Fluo-4 calcium (AID 434937;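 active = primary screen activator hit with a dose response curve and TRPC4 channel activation at any tested dose; inactive = no activation, no dose response, or not a primary hit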).
For experiment [8] the target is unchanged. The experiment can be described thus: TRPC4 positive allosteric modulators, dose response, cell-based, HEK293 TRPC4/mu-opioid, Fluo-4 calcium, EC20 DAMGO (AID 434941;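 active = earlier screen potentiator hit that boosts the TRPC4 ion channel at some dose, with a dose response; inactive = no potentiation, no dose response, or not a prior hit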;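 also: calcium entry triggered by an EC20 dose of DAMGO at the co-expressed mu-opioid receptor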).
Experiment [9] has as its target Short transient receptor potential channel 6 (Mus musculus) (UniProt Q61143). The experiment can be described thus: inhibition of mouse TRPC6 channel, confirmation, selectivity assay for TRPC4 inhibitor project, cell-based, HEK293, membrane potential dye, duplicate (AID 434948;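 active = active in primary screen and both duplicates, each dropping signal beyond three positive-control SD with fluorescence still positive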). The settings on record: HEK293 TRPC6, membrane potential dye fluorescence, at 10 µM, stimulated with maximal-effect acetylcholine; stronger effect = higher value.

Experiment [10] has the same target. The experiment can be described thus: activation of mouse TRPC6 channel, confirmation, selectivity assay for TRPC4 activator project, cell-based, HEK293, membrane potential dye, duplicate (AID 434950;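 active = membrane potential signal rise above negative control mean plus 3 SD in both duplicates, also active in the earlier TRPC4 screen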). Particulars: HEK293 TRPC6, membrane potential fluorescence, at 10 µM; stronger effect = higher value.
The target is the same in experiment [11]. The experiment can be described thus: TRPC6 potentiation by TRPC4 potentiator hits, confirmation, selectivity assay for TRPC4 potentiator project, HEK293 cells, membrane potential dye, duplicate (AID 434952;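 active = compound raising the membrane signal above positive-control mean plus 3 SD in both repeats, and a primary screen hit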). The settings on record: HEK293 TRPC6, membrane potential dye fluorescence, at 10 µM, maximal acetylcholine added after compound; stronger effect = higher value.

Experiment [12] concerns the target Short transient receptor potential channel 4 (Mus musculus) (UniProt Q9QUQ5). The experiment can be described thus: calcium flux activators in TRPC4/5HT1a cells, counter-screen for TRPC4 activator project, cell-based, second counter screen, HEK293 TRPC4/5HT1a, Fluo-4 (AID 434977;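 active = calcium signal rise above buffer-control mean plus 5 SD in both duplicates, and also a hit in the primary screen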). The settings on record: Fluo-4 calcium flux, at 10 µM; stronger effect = higher value.
Experiment [13] can be described thus: calcium flux inhibitors in TRPC4/5HT1a cells, confirmation, counter-screen for TRPC4 inhibitor project, cell-based, second counter screen, HEK293 TRPC4/5HT1a, Fluo-4 (AID 434978;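 active = primary screen active whose calcium signal fell more than 3 SD beyond the full-serotonin control mean in both duplicate plates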;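 as to outcome: serotonin given first at submaximal then at maximal dose after compound preincubation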). The settings on record: Fluo-4 calcium flux, at 10 µM, serotonin added to trigger calcium flux; stronger effect = higher value.
In experiment [14] the test system is TRPC4 (mouse), co-expressed with 5HT1a in HEK293. The experiment can be described thus: calcium flux potentiators in TRPC4/5HT1a cells, confirmation, counter-screen for TRPC4 potentiator project, cell-based, second counter screen, HEK293 TRPC4/5HT1a, Fluo-4 (AID 434979;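 active = signal rise over 3 SD above mean of control wells given weak agonist, in both repeats and first screen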). Particulars: Fluo-4 calcium flux, at 10 µM, serotonin added at its EC20 dose; stronger effect = higher value.

A short description of experiment [15]: calcium flux activation in mu-opioid HEK293 cells, confirmation, counter-screen for TRPC4 activator project, cell-based, HEK293 mu-opioid receptor line (AID 449723;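 active = hit in primary screen, with calcium signal over 5 SD above buffer well mean in both duplicates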;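 also: counter screen cells carry the mu-opioid receptor alone and lack TRPC4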). Particulars: Fluo-4 calcium fluorescence, at 10 µM; stronger effect = higher value.
Experiment [16] can be described thus: calcium flux enhancement in mu-opioid HEK293 cells, confirmation, counter-screen for TRPC4 allosteric potentiator project, cell-based, HEK293 mu-opioid receptor line (AID 449724;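 active = calcium signal rise more than 3 SD above the low-dose agonist control mean, in both duplicate plates and the primary screen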;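 also: HEK293 cells carrying mu-opioid receptor only with no TRPC4 channel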). The settings on record: Fluo-4 calcium flux, at 10 µM, compound added before EC20 DAMGO stimulus; stronger effect = higher value.

Chain of Short transient receptor potential channel 6 (Mus musculus) (Q61143 whole entry, looked up): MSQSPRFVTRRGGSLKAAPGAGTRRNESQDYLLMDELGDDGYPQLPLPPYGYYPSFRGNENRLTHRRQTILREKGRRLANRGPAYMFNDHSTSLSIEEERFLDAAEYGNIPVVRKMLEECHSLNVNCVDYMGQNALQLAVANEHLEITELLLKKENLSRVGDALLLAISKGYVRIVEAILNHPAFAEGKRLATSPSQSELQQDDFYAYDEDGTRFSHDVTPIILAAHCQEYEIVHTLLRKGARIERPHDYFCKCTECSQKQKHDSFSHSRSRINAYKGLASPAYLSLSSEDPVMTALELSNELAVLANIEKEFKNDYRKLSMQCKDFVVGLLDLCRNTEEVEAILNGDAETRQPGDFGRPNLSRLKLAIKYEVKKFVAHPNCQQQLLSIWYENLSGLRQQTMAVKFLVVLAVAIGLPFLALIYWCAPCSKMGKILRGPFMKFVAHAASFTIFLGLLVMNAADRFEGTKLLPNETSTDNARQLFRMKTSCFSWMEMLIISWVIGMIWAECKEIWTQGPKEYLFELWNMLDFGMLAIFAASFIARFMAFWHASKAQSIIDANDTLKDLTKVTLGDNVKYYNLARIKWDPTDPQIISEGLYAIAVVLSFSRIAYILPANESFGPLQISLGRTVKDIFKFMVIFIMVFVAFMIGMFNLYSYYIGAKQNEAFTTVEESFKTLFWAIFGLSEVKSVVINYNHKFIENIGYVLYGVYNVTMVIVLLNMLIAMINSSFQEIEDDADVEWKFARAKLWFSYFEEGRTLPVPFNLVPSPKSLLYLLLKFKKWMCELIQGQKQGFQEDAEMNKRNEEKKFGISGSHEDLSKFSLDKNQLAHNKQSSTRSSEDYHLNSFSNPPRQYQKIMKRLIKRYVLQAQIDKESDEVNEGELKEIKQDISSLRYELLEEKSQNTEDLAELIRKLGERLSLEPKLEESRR
Chain of Short transient receptor potential channel 4 (Mus musculus) (Q9QUQ5 whole entry, looked up): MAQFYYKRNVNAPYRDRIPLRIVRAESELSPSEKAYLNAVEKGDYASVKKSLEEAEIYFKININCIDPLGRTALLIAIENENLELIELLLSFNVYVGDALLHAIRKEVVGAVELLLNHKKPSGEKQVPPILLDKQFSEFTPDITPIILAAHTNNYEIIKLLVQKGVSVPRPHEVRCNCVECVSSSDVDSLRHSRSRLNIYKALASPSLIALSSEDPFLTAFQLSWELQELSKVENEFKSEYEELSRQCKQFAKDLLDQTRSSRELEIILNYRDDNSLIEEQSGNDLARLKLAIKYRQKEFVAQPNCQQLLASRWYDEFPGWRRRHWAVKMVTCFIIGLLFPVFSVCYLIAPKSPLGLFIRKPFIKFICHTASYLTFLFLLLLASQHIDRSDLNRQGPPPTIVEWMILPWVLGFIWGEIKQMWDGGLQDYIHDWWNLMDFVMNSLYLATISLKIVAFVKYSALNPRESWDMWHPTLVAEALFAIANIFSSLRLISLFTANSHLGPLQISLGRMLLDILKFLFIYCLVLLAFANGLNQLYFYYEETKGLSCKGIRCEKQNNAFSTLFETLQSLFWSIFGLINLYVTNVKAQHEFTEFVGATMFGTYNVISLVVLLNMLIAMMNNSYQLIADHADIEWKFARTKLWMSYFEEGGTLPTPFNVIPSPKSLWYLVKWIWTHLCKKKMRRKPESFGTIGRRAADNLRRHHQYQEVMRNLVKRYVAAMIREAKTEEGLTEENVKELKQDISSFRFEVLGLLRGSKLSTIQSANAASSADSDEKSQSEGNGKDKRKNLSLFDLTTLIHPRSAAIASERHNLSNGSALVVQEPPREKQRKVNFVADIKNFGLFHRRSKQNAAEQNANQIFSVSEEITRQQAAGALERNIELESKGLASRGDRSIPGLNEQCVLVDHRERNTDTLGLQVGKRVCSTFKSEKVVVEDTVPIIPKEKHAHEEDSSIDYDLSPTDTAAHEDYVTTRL

Usually inhibition stands for the drop in the measured response relative to a control, in per cent. In the case of `CCOC(=O)c1c(-c2cccc(C)c2)csc1NC(=O)C1CC=CCC1C(=O)O` (centres undefined), the outcome in experiment [1], in experiment [2], in experiment [3], in [4], in experiment [6] and in experiment [7] was inactive. Further, the outcome in experiment [8], in [9], in [10], in [11], in [12] and in experiment [14] was inactive. Also, the outcome in experiment [15] and in experiment [16] was inactive. In addition, the inhibition was 89% (active) in [5] and 46.1% (active) in [13].

`CCOc1ccccc1N(C(=O)c1snc(C(N)=O)c1N)C(C(=O)NCc1ccccc1)c1ccc(O)cc1` (centres undefined): the outcome in [1], in experiment [2], in [3], in [4], in experiment [6] and in experiment [7] was inactive. Also, the result in experiment [8], in [9], in [10], in experiment [11], in experiment [12] and in [14] was inactive. Further, the result in experiment [15] and in experiment [16] was inactive. Also, the inhibition in [5] is 79% (active); in experiment [13] it was 41.9% (active).

For the compound `CCOc1ccccc1CN1CCN(Cc2cccc3nonc23)CC1CCO` (centres undefined), the outcome in experiment [1], in experiment [2], in [3], in experiment [4], in experiment [5] and in experiment [6] was inactive. The outcome in [7], in experiment [8], in [9], in experiment [10], in [11] and in [12] was inactive. The result in experiment [13], in [14], in [15] and in experiment [16] was inactive.

As to `O=C(COc1ccc(Cl)cc1)Nc1ccc(C(=O)O)cc1NC(=O)COc1ccc(Cl)cc1`, the result in [1], in [2], in experiment [3], in [4], in [6] and in experiment [7] was inactive. Besides, the outcome in experiment [8], in [9], in experiment [10], in experiment [11], in [12] and in experiment [13] was inactive. The outcome in experiment [14], in experiment [15] and in experiment [16] was inactive. Moreover, in experiment [5], the inhibition was 68% (active).

Consider `CN(C)CCCN(C(=O)c1ccc(S(=O)(=O)N2CCCC2)cc1)c1nc2c(F)cc(F)cc2s1`, for which the result in experiment [1], in experiment [2], in experiment [3], in experiment [4], in [6] and in [7] was inactive. The outcome in experiment [8], in experiment [9], in [10], in [11], in experiment [12] and in [13] was inactive. The outcome in experiment [14], in experiment [15] and in experiment [16] was inactive. For the same compound, the inhibition in [5] is 68% (active).

`O=c1oc2ccccc2c(Nc2ccccc2)c1CN1CCCCC1`: the outcome in experiment [1], in [2], in experiment [3], in experiment [4], in [7] and in [8] was inactive. The compound was classed as inactive in experiment [9], in experiment [10], in experiment [11], in [12], in experiment [13] and in experiment [14]. Besides, the outcome in experiment [15] and in experiment [16] was inactive. For the same compound, the inhibition in [5] was 84% (active); in experiment [6], 46% (active).

`Cc1cccc(-c2nnc(SCc3nc4ccccc4[nH]3)n2Cc2ccco2)c1`: the outcome in experiment [1], in [2], in [3], in [4], in experiment [6] and in experiment [7] was inactive. Also, the outcome in experiment [8], in [9], in experiment [10], in experiment [11], in experiment [12] and in [14] was inactive. For the same compound, the result in [15] and in [16] was inactive. Besides, the results for the inhibition in [5] and in experiment [13] were 90% (active) and 26.7% (active), respectively.

As for `Cc1ccccc1Cn1c(=N)n(CC(O)c2ccco2)c2ccccc21` (centres undefined), the outcome in experiment [1], in [2], in experiment [3], in experiment [4], in experiment [7] and in experiment [8] was inactive. Also, the call in [9], in experiment [10], in experiment [11], in experiment [12], in experiment [14] and in experiment [15] was inactive. In addition, in experiment [16], the outcome was inactive. Moreover, the inhibition in [5] is 89% (active); in experiment [6] it was 58% (active); in experiment [13], 33.6% (active).

Take `O=C(CN1CCCCCC1)N1c2ccccc2Sc2ccccc21`: the result in [1], in experiment [2], in experiment [3], in experiment [4], in experiment [7] and in experiment [8] was inactive. Also, the call in experiment [10], in experiment [11], in [12], in experiment [14], in experiment [15] and in experiment [16] was inactive. Moreover, the inhibition in experiment [5] is 79% (active); in experiment [6], 56% (active); in [9] it was 21% (active); in experiment [13] it was 29.7% (active).

As for `CC(C)(C)Cc1nc2ccccc2n1CCc1ccccc1`, the outcome in experiment [1], in experiment [2], in [3], in experiment [4], in experiment [7] and in experiment [8] was inactive. Moreover, the call in experiment [9], in experiment [10], in experiment [11], in experiment [12], in [14] and in experiment [15] was inactive. Moreover, the result in [16] was inactive. For the same compound, the inhibition is 82% (active) in experiment [5], 64% (active) in [6] and 17.2% (active) in experiment [13].

`Cc1cc(-c2csc3ncnc(N4CCN(C)CC4)c23)cc(C)c1C`: the outcome in experiment [1], in [2], in experiment [3], in experiment [4], in experiment [7] and in experiment [8] was inactive. In addition, the compound was classed as inactive in experiment [9], in experiment [10], in experiment [11], in [12], in experiment [14] and in experiment [15]. In addition, the outcome in [16] was inactive. Also, the inhibition in experiment [5] was 84% (active); in [6], 49% (active); in experiment [13] it was 16.6% (active).

Regarding `Cc1cccc2cc(CN(Cc3nnnn3Cc3ccccc3)C3CCCC3)c(=O)[nH]c12`, the result in experiment [1], in [2], in [3], in experiment [4], in experiment [7] and in [8] was inactive. In addition, the compound was called inactive in experiment [9], in [10], in experiment [11], in experiment [12], in experiment [13] and in experiment [14]. The result in experiment [15] and in experiment [16] was inactive. For the same compound, the inhibition is 91% (active) in experiment [5] and 63% (active) in experiment [6].

As for `CCC1(C(=O)c2ccccc2)C(c2ccc([N+](=O)[O-])cc2)C1(C(=O)OC)C(=O)OC` (centres undefined), the outcome in experiment [1], in [2], in [3], in experiment [4], in [6] and in experiment [7] was inactive. Moreover, the result in experiment [8], in [9], in experiment [10], in [11], in experiment [12] and in [13] was inactive. Also, the outcome in experiment [14], in [15] and in [16] was inactive. Also, the inhibition in [5] is 71% (active).

`COc1ccc(Nc2nc(N)c3ccccc3n2)c(OC)c1`: the outcome in experiment [1], in experiment [2], in experiment [3], in experiment [4], in experiment [6] and in experiment [7] was inactive. In addition, the result in [8], in experiment [9], in experiment [10], in [11], in [12] and in [14] was inactive. Further, the result in [15] and in experiment [16] was inactive. Further, the inhibition in [5] is 93% (active); in [13], 26.1% (active).
